According to PubChem BioAssay (NCI):
About 83,000 compounds went through this panel and 20% of them were active in at least one assay; those are over-represented in the sample as a whole.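 Each cell line was grown in a 96-well plate and treated with one concentration of compound for 48 hours. Values below 10 were considered active.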 Calls of active or inactive are those of the source.

Assays:
Assay in all cases: NCI-60 one-dose screen, 48 h (100 = growth as untreated, 0 = no growth, -100 = all killed)
Conditions in all cases: 10 µM unless noted
EKVX NSCLC = tested on: EKVX NSCLC
SN12C renal = tested on: SN12C renal
UO-31 renal = tested on: UO-31 renal
ACHN renal = tested on: ACHN renal
CAKI-1 renal = tested on: CAKI-1 renal
A498 renal = tested on: A498 renal
CCRF-CEM leukemia = tested on: CCRF-CEM leukemia
MOLT-4 leukemia = tested on: MOLT-4 leukemia
SR leukemia = tested on: SR leukemia
RPMI-8226 leukemia = tested on: RPMI-8226 leukemia
OVCAR-8 ovarian = tested on: OVCAR-8 ovarian
OVCAR-5 ovarian = tested on: OVCAR-5 ovarian
OVCAR-4 ovarian = tested on: OVCAR-4 ovarian
SK-OV-3 ovarian = tested on: SK-OV-3 ovarian
IGROV1 ovarian = tested on: IGROV1 ovarian
OVCAR-3 ovarian = tested on: OVCAR-3 ovarian
HS 578T breast = tested on: HS 578T breast
NCI/ADR-RES ovarian = tested on: NCI/ADR-RES ovarian
T-47D breast = tested on: T-47D breast

Measured: growth

C/C(=N/NC(N)=S)c1ccc(Nc2nc(SCC(C)C)nc(-c3ccc(F)cc3)c2C#N)cc1
active: EKVX NSCLC -0.0417% | UO-31 renal 0.28% | CAKI-1 renal -9.45% | OVCAR-8 ovarian -3.63% | OVCAR-3 ovarian -19.5% | HS 578T breast 4% | NCI/ADR-RES ovarian -14.6%
inactive: SN12C renal 12.7% | ACHN renal 12.5% | A498 renal 15.9% | CCRF-CEM leukemia 51.7% | MOLT-4 leukemia 44.4% | SR leukemia 42.8% | RPMI-8226 leukemia 34.2% | OVCAR-5 ovarian 29.2% | OVCAR-4 ovarian 26.5% | SK-OV-3 ovarian 28.9% | IGROV1 ovarian 21.2% | T-47D breast 21.6%

CN(C)S(=O)(=O)c1oc(-c2ccccc2)nc1C#N
inactive: EKVX NSCLC 78.3% | SN12C renal 72.4% | CAKI-1 renal 53.7% | A498 renal 65.6% | RPMI-8226 leukemia 76% | OVCAR-8 ovarian 94.4% | OVCAR-5 ovarian 100% | OVCAR-4 ovarian 99.7% | SK-OV-3 ovarian 136% | IGROV1 ovarian 38.8% | HS 578T breast 107% | NCI/ADR-RES ovarian 107% | T-47D breast 59.6%
active: UO-31 renal -51% | ACHN renal -83.9% | CCRF-CEM leukemia 1.79% | MOLT-4 leukemia -13.1% | SR leukemia -19.7%

N/C(=N\c1nc2c(Cl)cc(Cl)cc2s1)C(Cl)(Cl)Cl
active: ACHN renal -32% | CAKI-1 renal 5.87% | A498 renal -44.4% | OVCAR-3 ovarian -9.72%
inactive: EKVX NSCLC 13.4% | SN12C renal 77.9% | UO-31 renal 45.8% | CCRF-CEM leukemia 83.7% | MOLT-4 leukemia 82.8% | SR leukemia 85.1% | RPMI-8226 leukemia 15.4% | OVCAR-8 ovarian 68.3% | OVCAR-4 ovarian 67.9% | SK-OV-3 ovarian 83.8% | IGROV1 ovarian 57.8% | HS 578T breast 22.1% | NCI/ADR-RES ovarian 68.3% | T-47D breast 32.3%

Cc1cccc2sc(/N=C(\N)C(Br)Br)nc12
active: ACHN renal -13.5% | CAKI-1 renal 3.85% | CCRF-CEM leukemia 1.81% | MOLT-4 leukemia 2.63% | SR leukemia -23.6% | RPMI-8226 leukemia 2.19% | IGROV1 ovarian -65.7%
inactive: EKVX NSCLC 19.9% | SN12C renal 18.2% | UO-31 renal 30.6% | A498 renal 38.7% | OVCAR-8 ovarian 32.7% | OVCAR-5 ovarian 41.2% | OVCAR-4 ovarian 64.7% | SK-OV-3 ovarian 87.5% | OVCAR-3 ovarian 29.2% | HS 578T breast 37.2% | NCI/ADR-RES ovarian 17.6% | T-47D breast 41.4%

OC1CCN(CCCOc2c3ccccc3nc3c2oc2ccc(Cl)cc23)CC1
inactive: EKVX NSCLC 14.8% | SN12C renal 18.8% | UO-31 renal 12.8% | CAKI-1 renal 12.8% | CCRF-CEM leukemia 19.2% | OVCAR-8 ovarian 18.7% | OVCAR-5 ovarian 21.2% | OVCAR-4 ovarian 19.1% | SK-OV-3 ovarian 45.6% | OVCAR-3 ovarian 27.7% | HS 578T breast 32% | NCI/ADR-RES ovarian 21.5% | T-47D breast 35.9%
active: ACHN renal 5.57% | A498 renal -8.33% | MOLT-4 leukemia 9.39% | SR leukemia 8.25% | RPMI-8226 leukemia -3.88% | IGROV1 ovarian 1.4%

[Cl][Ru].c1ccc(-c2cccc(-c3ccccn3)n2)nc1.c1ccc(-c2ccnc3c2ccc2c(-c4ccccc4)ccnc23)cc1
inactive: EKVX NSCLC 62.7% | SN12C renal 20.1% | UO-31 renal 79.6% | ACHN renal 96.7% | CAKI-1 renal 80.3% | A498 renal 54.9% | CCRF-CEM leukemia 38% | MOLT-4 leukemia 41.4% | SR leukemia 11% | OVCAR-8 ovarian 68.2% | OVCAR-5 ovarian 68.1% | OVCAR-4 ovarian 47.3% | SK-OV-3 ovarian 46.8% | IGROV1 ovarian 21.4% | OVCAR-3 ovarian 13.8% | HS 578T breast 13.4% | NCI/ADR-RES ovarian 71.5% | T-47D breast 14.2%
active: RPMI-8226 leukemia -10.5%

CNC(=O)c1cc(-c2ccc(NC(=O)Nc3ccc(N4CCOCC4)c(C(F)(F)F)c3)cc2)nc2cccnc12
active: RPMI-8226 leukemia 9.25%
inactive: EKVX NSCLC 76.6% | SN12C renal 41.6% | UO-31 renal 43.2% | ACHN renal 50.8% | CAKI-1 renal 64% | A498 renal 79.9% | CCRF-CEM leukemia 40.5% | MOLT-4 leukemia 34.6% | SR leukemia 13.6% | OVCAR-8 ovarian 49.9% | OVCAR-5 ovarian 91.4% | OVCAR-4 ovarian 49.3% | SK-OV-3 ovarian 93.4% | IGROV1 ovarian 57.5% | HS 578T breast 32.2% | NCI/ADR-RES ovarian 68.6% | T-47D breast 39.6%

Cc1nc(-c2cc3ccccc3oc2=O)ccc1C(=O)/C=C/c1ccccn1
active: CCRF-CEM leukemia 6.22% | SR leukemia -12.6% | RPMI-8226 leukemia -36.3% | IGROV1 ovarian 7%
inactive: EKVX NSCLC 84.3% | SN12C renal 47.5% | UO-31 renal 58% | ACHN renal 58.7% | CAKI-1 renal 60.6% | A498 renal 89.2% | MOLT-4 leukemia 27.1% | OVCAR-8 ovarian 69.3% | OVCAR-5 ovarian 60.7% | OVCAR-4 ovarian 85.2% | SK-OV-3 ovarian 116% | OVCAR-3 ovarian 46.9% | HS 578T breast 80.3% | NCI/ADR-RES ovarian 77.4% | T-47D breast 52.1%

CCOC(=O)c1c(Nc2ccccc2)nn2c(N)c(C#N)c(-c3ccc(Cl)cc3)nc12
inactive: EKVX NSCLC 68.9% | SN12C renal 53.1% | UO-31 renal 93.8% | ACHN renal 42.1% | CAKI-1 renal 31.5% | A498 renal 63.3% | CCRF-CEM leukemia 83% | MOLT-4 leukemia 87.5% | SR leukemia 86.9% | RPMI-8226 leukemia 86.1% | OVCAR-8 ovarian 42.5% | OVCAR-5 ovarian 78.5% | OVCAR-4 ovarian 44.1% | SK-OV-3 ovarian 59.4% | IGROV1 ovarian 70.5% | OVCAR-3 ovarian 81.8% | HS 578T breast 33.8% | NCI/ADR-RES ovarian 71% | T-47D breast 68.5%

N#Cc1nc(-c2ccccc2)oc1S(N)(=O)=O
active: SR leukemia 3.32%
inactive: EKVX NSCLC 97.5% | SN12C renal 49.6% | UO-31 renal 72.3% | ACHN renal 73% | CAKI-1 renal 63.1% | A498 renal 83.1% | CCRF-CEM leukemia 14.6% | MOLT-4 leukemia 41.4% | RPMI-8226 leukemia 46.2% | OVCAR-8 ovarian 79.1% | OVCAR-5 ovarian 74.1% | OVCAR-4 ovarian 84.2% | SK-OV-3 ovarian 135% | IGROV1 ovarian 49.2% | OVCAR-3 ovarian 77.4% | HS 578T breast 95% | NCI/ADR-RES ovarian 82.7% | T-47D breast 64.1%

CS(=O)(=O)c1ccc(-c2nc3ccccn3c2/C=N/Nc2nc(-c3ccc(Br)cc3)cs2)cc1
inactive: EKVX NSCLC 97.8% | SN12C renal 103% | UO-31 renal 84.8% | ACHN renal 103% | CAKI-1 renal 96.9% | A498 renal 78% | CCRF-CEM leukemia 90.8% | MOLT-4 leukemia 94% | SR leukemia 95.1% | RPMI-8226 leukemia 94.1% | OVCAR-8 ovarian 99.1% | OVCAR-5 ovarian 110% | OVCAR-4 ovarian 107% | SK-OV-3 ovarian 140% | IGROV1 ovarian 111% | OVCAR-3 ovarian 139% | HS 578T breast 112% | NCI/ADR-RES ovarian 107% | T-47D breast 94%

Cc1ccc(C(=O)Nc2cccc(C(F)(F)F)c2)cc1Nc1nc(-c2cnccn2)nc2c1cnn2C
inactive: EKVX NSCLC 77.3% | SN12C renal 64.7% | UO-31 renal 37.8% | ACHN renal 53% | CAKI-1 renal 48.9% | A498 renal 53.9% | CCRF-CEM leukemia 78.2% | MOLT-4 leukemia 43.1% | SR leukemia 39.5% | RPMI-8226 leukemia 61.8% | OVCAR-8 ovarian 77.3% | OVCAR-5 ovarian 39.2% | OVCAR-4 ovarian 83.7% | SK-OV-3 ovarian 97.9% | IGROV1 ovarian 52.7% | OVCAR-3 ovarian 97.9% | HS 578T breast 51.2% | NCI/ADR-RES ovarian 75.6% | T-47D breast 74.5%

Nc1ncc(-c2ccc3ncnc(N4CCc5cc(F)c(Cl)cc54)c3c2)cc1CO
active: EKVX NSCLC -15.8% | UO-31 renal 6.11% | ACHN renal 5.95% | CAKI-1 renal 2.97% | A498 renal -64% | CCRF-CEM leukemia 6.14% | MOLT-4 leukemia -14.6% | SR leukemia -6.6% | RPMI-8226 leukemia -25.4% | OVCAR-4 ovarian 8.51% | SK-OV-3 ovarian -18.4% | IGROV1 ovarian -54.7% | OVCAR-3 ovarian -19.8% | HS 578T breast -18% | NCI/ADR-RES ovarian 9.17% | T-47D breast 0.798%
inactive: SN12C renal 14.7% | OVCAR-8 ovarian 12.5% | OVCAR-5 ovarian 19.9%

CN1C(=S)N(C)C2C1NN=C1SC(c3ccccc3)=CC(=O)N12 (centres undefined)
inactive: EKVX NSCLC 80.9% | SN12C renal 96.2% | UO-31 renal 88.3% | ACHN renal 96.8% | CAKI-1 renal 90.8% | A498 renal 103% | CCRF-CEM leukemia 91% | MOLT-4 leukemia 89.8% | SR leukemia 65.4% | RPMI-8226 leukemia 93.9% | OVCAR-8 ovarian 94.4% | OVCAR-5 ovarian 103% | OVCAR-4 ovarian 85.7% | SK-OV-3 ovarian 102% | IGROV1 ovarian 97.5% | OVCAR-3 ovarian 107% | HS 578T breast 107% | NCI/ADR-RES ovarian 97.6% | T-47D breast 69.5%

Clc1ccc2c(NCCCN3CCOCC3)c3oc4ccccc4c3nc2c1
active: SR leukemia 8.11%
inactive: EKVX NSCLC 62.6% | SN12C renal 29.9% | UO-31 renal 40.1% | ACHN renal 19.3% | CAKI-1 renal 30.4% | A498 renal 33.7% | CCRF-CEM leukemia 32.8% | MOLT-4 leukemia 10.6% | RPMI-8226 leukemia 23.2% | OVCAR-8 ovarian 32.5% | OVCAR-5 ovarian 39.6% | OVCAR-4 ovarian 64.8% | SK-OV-3 ovarian 97.6% | IGROV1 ovarian 25.8% | OVCAR-3 ovarian 74.2% | HS 578T breast 58.2% | NCI/ADR-RES ovarian 44.2% | T-47D breast 76.5%

N#Cc1nc(-c2ccccc2)oc1S(=O)(=O)N1CCN(CCc2ccccn2)CC1
inactive: EKVX NSCLC 89% | SN12C renal 77.2% | CAKI-1 renal 54.3% | A498 renal 112% | RPMI-8226 leukemia 36.1% | OVCAR-8 ovarian 84.9% | OVCAR-5 ovarian 86.3% | OVCAR-4 ovarian 89.7% | SK-OV-3 ovarian 137% | IGROV1 ovarian 10% | HS 578T breast 106% | NCI/ADR-RES ovarian 99.2%
active: UO-31 renal -42.3% | ACHN renal -95.4% | CCRF-CEM leukemia 1.54% | MOLT-4 leukemia 0.215% | SR leukemia -19.2% | T-47D breast -24.2%

O=C(O)CCCCCN1C(=O)/C(=C/c2ccc(O)c(O)c2)SC1=S
inactive: EKVX NSCLC 97% | SN12C renal 98.5% | UO-31 renal 90.4% | ACHN renal 109% | CAKI-1 renal 102% | A498 renal 101% | CCRF-CEM leukemia 105% | MOLT-4 leukemia 106% | SR leukemia 107% | RPMI-8226 leukemia 111% | OVCAR-8 ovarian 103% | OVCAR-5 ovarian 108% | OVCAR-4 ovarian 101% | SK-OV-3 ovarian 124% | IGROV1 ovarian 106% | OVCAR-3 ovarian 108% | HS 578T breast 99.6% | NCI/ADR-RES ovarian 104% | T-47D breast 98%
